# Experimental data reported in PubChem BioAssay AID1851 (National Center for Advancing Translational Sciences (NCATS), 2009).
# “And” between values parts separate entries of the source, which are not always exact repeats. Identical values can stand only once. In all, about 16,000 compounds went through this assay and about 2,600 (16%) were called active. About 20% were inconclusive and are not listed. The sample as a whole holds a higher share of actives than the screen did. A number with no mark means an inactive call. Calls come from the whole dose curve; as a rule, active = well fitted curve in the direction sought with a large enough effect; inconclusive = small, poorly fitted or top-dose-only effect, or effect the other way; inactive = no such curve, though single readings can be large or run the other way.
# Target: Cytochrome P450 2D6 (Homo sapiens) (UniProt P10635)
# Experiment: Cytochrome panel assay with activity outcomes
# Conditions: recombinant CYP, pro-luciferin dealkylation, luminescence, p450-cyp2d6; series mostly up to 57.1 µM; activity, negative = inhibition: at the top concentration
# % is set by controls: 0 for no effect and ±100 for the full control effect.
# Chain of Cytochrome P450 2D6 (Homo sapiens) (P10635 whole entry, looked up): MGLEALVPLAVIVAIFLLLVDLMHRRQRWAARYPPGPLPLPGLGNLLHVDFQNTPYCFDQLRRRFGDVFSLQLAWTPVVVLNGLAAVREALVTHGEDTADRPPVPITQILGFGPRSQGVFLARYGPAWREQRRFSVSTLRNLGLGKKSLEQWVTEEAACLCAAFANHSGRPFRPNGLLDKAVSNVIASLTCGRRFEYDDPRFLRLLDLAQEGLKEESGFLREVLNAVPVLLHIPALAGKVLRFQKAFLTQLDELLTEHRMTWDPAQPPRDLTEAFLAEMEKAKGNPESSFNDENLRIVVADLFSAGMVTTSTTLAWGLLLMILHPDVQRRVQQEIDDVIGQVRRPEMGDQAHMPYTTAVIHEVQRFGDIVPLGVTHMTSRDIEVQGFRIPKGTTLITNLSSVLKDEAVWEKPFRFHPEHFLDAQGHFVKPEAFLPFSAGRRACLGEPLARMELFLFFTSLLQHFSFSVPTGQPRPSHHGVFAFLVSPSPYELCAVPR
Compound,"activity, negative = inhibition",AC50
COc1cc(CNC(=O)CCCC/C=C\C(C)C)ccc1O,-14.5% [at 25.6 µM],
CC[N+](C)(C)c1cccc(O)c1,10.6%,
COc1ccc(NC(=O)N2CCCC3(CCN(C(=O)Oc4ccccc4)CC3)C2)cc1,-1.09%,
C=C1CC[C@H](O)C/C1=C/C=C1\CCC[C@]2(C)[C@H]1CC[C@H]2[C@@H](C)CCCC(C)C,3.42% [at 25.6 µM],
O=C(c1cc2cc3ccc(Cl)cc3nc2o1)N1CCC2(CC1)OCCO2,-14.3%,
N#CC(=C(/N)Sc1ccccc1N)/C(C#N)=C(/N)Sc1ccccc1N,,0.02 µM (active)
CN(C)[C@@H]1C(=O)C(C(N)=O)=C(O)[C@]2(O)C(=O)C3=C(O)c4c(O)cccc4[C@@](C)(O)[C@H]3[C@H](O)[C@@H]12,0.652% [at 25.6 µM],
O=c1cc(-c2ccc(O)cc2)oc2c([C@H]3O[C@@H](CO)[C@@H](O)[C@@H](O)[C@@H]3O)c(O)cc(O)c12,-1.71% [at 25.6 µM],
CC(=NCc1ccco1)c1c(O)n(-c2ccccc2)c(=O)[nH]c1=O,-1.87%,
CCOC(=O)[C@@H]1[C@@H]2c3ccccc3-c3ccccc3[C@H]2C[C@H]1O,-5.13% [at 11.4 µM],
CC1=C(O)C(=O)[C@H]2O[C@@H]2C1=O,3.35%,
C(=C/c1ccccc1)/CN1CCN(CCOC(c2ccccc2)c2ccccc2)CC1,,5.01 µM (active)
CCS(=O)(=O)Nc1cccc(C(=C2CCCCC2)c2cnc[nH]2)c1,,7.94 µM (active)
COc1ccc2c(c1)[C@]13CCCC[C@@H]1[C@H](C2)NCC3,,6.31 µM (active)
CC(C)c1ccc(C(c2c(O)c3ccccc3oc2=O)c2c(O)c3ccccc3oc2=O)cc1,2.43% [at 11.4 µM],
CCCCN(CCCC)CCC(O)c1cc2c(Cl)cc(Cl)cc2c2cc(C(F)(F)F)ccc12 (stereo unspecified),,3.98 µM (active)
CC(C)CN1CC2(CCN(C(=O)Oc3ccccc3)CC2)C1,11.2%,
O=C(Nc1cccc(C(F)(F)F)c1)c1cccn(Cc2ccc3c(c2)OC(F)(F)O3)c1=O,11.6%,
CNCCCc1ccccc1,-18.3%,
O=c1[nH]cnc2[nH]cc(CN3CCCCC3)c12,7.9% [at 11.4 µM],
CC[C@H](C)C(=O)O[C@@H]1[C@H](O)[C@@H]2[C@H](CN3C[C@@H](C)CC[C@@H]3[C@@]2(C)O)[C@@H]2C[C@@]34O[C@@]5(O)[C@@H](OC(=O)[C@](C)(O)CC)CC[C@@]3(C)[C@H]5[C@H](OC(C)=O)[C@@H](OC(C)=O)[C@H]4[C@]12O,9.64% [at 25.6 µM],
CC(O)(CS(=O)(=O)c1ccccc1)C(=O)Nc1cccc(C(F)(F)F)c1 (stereo unspecified),-1.04%,
C[n+]1c(/C=C\c2ccc(O)c3ncccc23)[se]c2ccccc21,,1 µM (active)

Compound,"activity, negative = inhibition",AC50
O=C(O)[C@@H](O)[C@@H](O)[C@@H]1[O][Sb][O][C@@H]1CO,12.5% [at 11.4 µM],
N=C(N)SCc1ccc(Cl)c2ccccc12 (tested in a mixture with another compound),,3.16 µM (active)
CCC1=C(C[C@H]2NCCc3ccccc32)C[C@@H]2c3cc(OC)c(OC)cc3CCN2C1,,2.51 µM (active)
C[N+]1([O-])[C@H]2CC[C@H]1CC(OC(=O)[C@@H](CO)c1ccccc1)C2 (stereo partly specified),17.4% [at 11.4 µM],
CC(C)Oc1cccnc1N(C)C1CCN(Cc2ccccc2)CC1,,7.94 µM (active)
CC(=O)O[C@H]1CC[C@@]2(C)C(=CC[C@@H]3[C@H]2CC[C@]2(C)C(=O)CC[C@H]32)C1,-6.32% [at 25.6 µM],
N#Cc1ccc(CN2CCC3(CC2)CCN(C(=O)Oc2ccccc2)CC3)cc1,1.3%,
O=NN(Cc1ccc(Cl)cc1)[C@@H](C(=O)O)c1ccccc1,6.33% [at 11.4 µM],
C[C@@H]1O[C@H]1P(=O)(O)O,19.4%,
C[C@@]12C(=O)OC(=O)[C@@]1(C)[C@H]1CC[C@@H]2O1,-0.0372%,
C[N+]1(C)CCO[C@@](O)(c2ccc(-c3ccc([C@]4(O)C[N+](C)(C)CCO4)cc3)cc2)C1,-1.61%,
NCCCNCCSP(=O)(O)O,-2.11%,
C[C@@]12CC[C@H](O)C[C@@H]1CC[C@H]1[C@@H]2C[C@@H](O)[C@]2(C)[C@@H](C3=CC(=O)OC3)CC[C@]12O,-7.6% [at 25.6 µM],
COc1ccc2c(c1)CCC1[C@@H]2CCC2(C)[C@@H](NCCCCCCN3C(=O)C=CC3=O)CC[C@@H]12 (stereo partly specified),,10 µM (active)
COc1cc2c3cc1Oc1cc(ccc1O)C[C@@H]1c4c(cc(OC)c(O)c4Oc4cccc(c4)C[C@H]3N(C)CC2)CC[N+]1(C)C,2.51% [at 25.6 µM],
NC(N)=NN=Cc1c(Cl)cccc1Cl,,10 µM (active)
CC[C@@H](CO)NC(=O)[C@H]1C=C2c3cccc4c3c(cn4C)C[C@H]2N(C)C1,,12.6 µM (active)
c1ccc2sc(C3(N4CCCCC4)CCCCC3)cc2c1,,12.6 µM (active) and 3.16 µM (active)
FC(F)(F)c1nc2ccc(SSc3ccc4nc(C(F)(F)F)[nH]c4c3)cc2[nH]1,-8.27% [at 11.4 µM],
COc1ccc2[nH]c3c(c2c1)CCNC3,,12.6 µM (active)
CC12CN3CC(C)(CN(C1)C31CCSCC1)C2=O,-17.1%,
CCOP(=O)(CN(CC)CCNP(=O)(OCC)OCC)OCC,7.73%,
O=C1N[C@@]2(CN3CCC2CC3)C(=O)N1CN(Cc1ccccc1)c1ccccc1,2.51% [at 11.4 µM],
